The assay has as its system Renilla luciferase (RLuc). As to the kind of experiment: residual bioluminescent signal relative to negative control without GSH; higher = less interference (more residual luciferase signal). The following applies: screening conditions buffer. Here is the method: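 Selected metal salts at 3-4 concentrations tested on purified FLuc, NLuc or RLuc in screening buffer with 0, 0.2 or 2 mM glutathione added; 10 min enzyme pre-incubation at RT, luminescence 10 min after substrate. Signal normalised to negative control without GSH (% N_VALUE); triplicate wells.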

The mark [1] stands for this setting: metal salt concentration 1 mM, glutathione 0 mM.
[2] abbreviates: metal salt concentration 1 mM, glutathione 0.2 mM.
The mark [3] stands for this setting: metal salt concentration 1 mM, glutathione 2 mM.

± gives the standard deviation of the averaged measurements.

Consider `[Cl][Fe]([Cl])[Cl]` [iron(III) chloride], for which the residual bioluminescent signal is, setting by setting: (metal salt concentration 0.005 mM, glutathione 0 mM) 115 ± 9.3%; (metal salt concentration 0.005 mM, glutathione 0.2 mM) 116 ± 14%; (metal salt concentration 0.005 mM, glutathione 2 mM) 161 ± 26%; (metal salt concentration 0.536 mM, glutathione 0 mM) 36.6 ± 8%; (metal salt concentration 0.536 mM, glutathione 0.2 mM) 53 ± 4.8%; (metal salt concentration 0.536 mM, glutathione 2 mM) 101 ± 13%. Besides, the residual bioluminescent signal is 33.4 ± 2% under setting [1]; 39.3 ± 5.5% under setting [2]; 48.9 ± 13% under setting [3]; 2.29 ± 1.6% (metal salt concentration 5 mM, glutathione 0 mM); 0.915 ± 0.4% (metal salt concentration 5 mM, glutathione 0.2 mM); 2.06 ± 1.4% (metal salt concentration 5 mM, glutathione 2 mM).
Take `[Cl][Fe][Cl]` [iron(II) chloride]: the residual bioluminescent signal reads like this: (metal salt concentration 0.02 mM, glutathione 0 mM) 86.2 ± 14%; (metal salt concentration 0.02 mM, glutathione 0.2 mM) 91.9 ± 18%; (metal salt concentration 0.02 mM, glutathione 2 mM) 122 ± 5.5%; (metal salt concentration 0.118 mM, glutathione 0 mM) 47.6 ± 13%; (metal salt concentration 0.118 mM, glutathione 0.2 mM) 56.5 ± 11%; (metal salt concentration 0.118 mM, glutathione 2 mM) 75.7 ± 7.6%. Further, the residual bioluminescent signal (metal salt concentration 0.5 mM, glutathione 0 mM) was found to be 16.5 ± 3.1%; the residual bioluminescent signal (metal salt concentration 0.5 mM, glutathione 0.2 mM) worked out at 22.9 ± 4.2%; the residual bioluminescent signal (metal salt concentration 0.5 mM, glutathione 2 mM) was found to be 31.1 ± 5.1%; the residual bioluminescent signal under setting [1] turned out to be 12.3 ± 4.2%; the residual bioluminescent signal under setting [2] was 18.7 ± 10%; the residual bioluminescent signal under setting [3] is 32 ± 11%.
